# Reference: PubChem BioAssay (NCATS)
# Several values for one entry are separate records, joined by “and”; a condition that tells them apart may be missing. Equal values may be shown once. Results filed as inconclusive are left out. Where a call stands in place of a potency, no number is given. Activity calls are given as the source filed them. Unless noted, calls follow the shape of the dose curve; as a rule, active = well fitted curve in the direction sought with a large enough effect; inconclusive = small, poorly fitted or top-dose-only effect, or another doubt; inactive = no such curve, though single readings can be large; an effect the other way counts as inactive or inconclusive.
# Assays:
# [1] = Cell Viability - NIH 3T3 (AID 541); conditions: NIH 3T3 cell viability, qHTS; activity change, negative = cytotoxicity: at 92.2 µM (top of the series); also: nearly all actives have a fitted effect of over 25% in size; also: potency is read from the fitted curve at half-maximal effect
# In short: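 Luminescent ATP signal (CellTiter-Glo) served as the viability read-out after NIH 3T3 cells were exposed to compounds over a concentration range for 40 hr at 37 °C. Hill-equation modelling of concentration-response data gave AC50.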
# [2] = Cell Viability - SH-SY5Y (AID 544); conditions: SH-SY5Y neuroblastoma cell viability; viability change, negative = cytotoxic: at 92.2 µM (top of the series); also: nearly all actives have a fitted effect of over 55% in size
# In short: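 Luminescent ATP read-out (CellTiter-Glo) measures loss of viable SH-SY5Y neuroblastoma cells after 40 hr compound exposure at 37 °C. AC50 values derive from standard Hill modelling of qHTS concentration-response data.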
# [3] = Cell Viability - LYMP2-001 (AID 921); also: nearly all actives have a fitted effect of over 70% in size
# In short: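 Human lymphoblastoid cells (Coriell), 2500 per well, were preincubated 5 hr at 37 C, then exposed to compounds in complete medium for 24 hr at 37 C. Cellular ATP was read by CellTiter-Glo luminescence; AC50 from Hill fits of concentration-response data.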
# [4] = Cell Viability - LYMP1-003 - Assay at 40 hr (AID 964); also: nearly all actives have a fitted effect of over 60% in size
# In short: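 Cells were seeded at 2500 per well and incubated 5 hr at 37 C. Compounds were added across a concentration series and left 40 hr at 37 C. CellTiter-Glo was added for 30 min at room temperature before luminescence reading.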
# [5] = Cell Viability - LYMP2-004 (AID 966); also: nearly all actives have a fitted effect of over 65% in size
# In short: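 Cells seeded 2500/well, rested 5 hr at 37 C, dosed across a concentration series, incubated 24 hr at 37 C, then CellTiter-Glo added for 30 min at room temperature and luminescence read. Hill fitting gave AC50.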
# [6] = Cell Viability - LYMP2-015 (AID 971); also: nearly all actives have a fitted effect of over 55% in size
# In short: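 Luminescent ATP read-out (CellTiter-Glo) served as the viability measure after lymphoblastoid cells were exposed to compounds for 24 hours at 37 C. Concentration-response data were fitted with the Hill equation to give AC50.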
# [7] = Cell Viability - LYMP2-017 (AID 972); also: nearly all actives have a fitted effect of over 55% in size
# In short: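 2500 cells/well, 5 h 37 C; cpd 24 h 37 C in complete medium; CellTiter-Glo, 30 min RT; luminescence (ATP). AC50 via Hill fit, qHTS.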
# [8] = Cell Viability - LYMP2-025 (AID 976)
# In short: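 Seed 2500 LYMP2-025 cells/well; 5 hr at 37 C; add compound; 24 hr at 37 C; add CellTiter-Glo; 30 min RT; read luminescence. AC50 from Hill-modelled concentration-response.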
# [9] = Cell Viability - LYMP2-006 (AID 978); also: nearly all actives have a fitted effect of over 60% in size
# In short: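 Human lymphoblastoid cells, 2500 per well, were preincubated 5 hr at 37 C, then exposed to compounds for 24 hr at 37 C in complete medium. Viability was read as intracellular ATP by CellTiter-Glo luminescence; AC50 from Hill-equation fits of qHTS concentration-response data.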
# [10] = Cell Viability - LYMP2-010 (AID 981); also: nearly all actives have a fitted effect of over 55% in size
# In short: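 Luminescent ATP signal (CellTiter-Glo) served as the viability read-out. Cells of the human lymphoblastoid line were treated with compound over a concentration range for 24 hours at 37 C, and AC50 values came from Hill-equation modeling.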
# [11] = Cell Viability - LYMP2-012 (AID 982)
# [12] = Cell Viability - LYMP2-014 (AID 983); also: nearly all actives have a fitted effect of over 50% in size
# In short: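 Luminescent ATP signal (CellTiter-Glo, 30 min at room temperature) serves as the viability read-out after 24 hr compound exposure at 37 C. Cells were seeded at 2500 per well and settled 5 hr beforehand.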
# [13] = Cell Viability - LYMP2-022 (AID 987); also: nearly all actives have a fitted effect of over 55% in size
# In short: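 qHTS: human lymphoblastoid cells 2500/well; 5 hr 37 C; cpd added; 24 hr 37 C; CellTiter-Glo, 30 min RT; luminescence. AC50 via Hill fit; tetraoctylammonium bromide positive ctrl.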
# [14] = qHTS assay for small molecule agonists of retinoid X receptor alpha signaling (AID 588544; calls by dose curve); conditions: HEK293T RXRa-UAS-bla, beta-lactamase reporter, 18 h; 530 nm emission
# [15] = target: Retinoic acid receptor RXR-alpha (Homo sapiens) (UniProt P19793); assay: as above
# Chain of Retinoic acid receptor RXR-alpha (Homo sapiens) (P19793 whole entry, looked up): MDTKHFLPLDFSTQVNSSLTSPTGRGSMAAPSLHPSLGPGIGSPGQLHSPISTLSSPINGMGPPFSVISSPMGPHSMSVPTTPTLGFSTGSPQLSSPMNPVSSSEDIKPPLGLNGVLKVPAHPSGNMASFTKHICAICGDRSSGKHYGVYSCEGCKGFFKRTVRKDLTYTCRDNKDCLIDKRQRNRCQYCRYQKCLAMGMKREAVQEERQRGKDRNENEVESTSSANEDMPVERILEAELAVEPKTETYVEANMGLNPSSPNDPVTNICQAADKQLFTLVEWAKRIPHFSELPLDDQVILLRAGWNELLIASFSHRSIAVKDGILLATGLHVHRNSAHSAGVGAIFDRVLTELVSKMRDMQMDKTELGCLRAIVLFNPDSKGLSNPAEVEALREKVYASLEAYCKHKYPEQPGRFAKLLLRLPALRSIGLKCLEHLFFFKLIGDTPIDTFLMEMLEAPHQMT
# [16] = target: Thyroid hormone receptor beta (Homo sapiens) (UniProt P10828); assay: qHTS assay for small molecule agonists of thyroid hormone receptor beta signaling (AID 588545; calls by dose curve)
# Chain of Thyroid hormone receptor beta (Homo sapiens) (P10828 whole entry, looked up): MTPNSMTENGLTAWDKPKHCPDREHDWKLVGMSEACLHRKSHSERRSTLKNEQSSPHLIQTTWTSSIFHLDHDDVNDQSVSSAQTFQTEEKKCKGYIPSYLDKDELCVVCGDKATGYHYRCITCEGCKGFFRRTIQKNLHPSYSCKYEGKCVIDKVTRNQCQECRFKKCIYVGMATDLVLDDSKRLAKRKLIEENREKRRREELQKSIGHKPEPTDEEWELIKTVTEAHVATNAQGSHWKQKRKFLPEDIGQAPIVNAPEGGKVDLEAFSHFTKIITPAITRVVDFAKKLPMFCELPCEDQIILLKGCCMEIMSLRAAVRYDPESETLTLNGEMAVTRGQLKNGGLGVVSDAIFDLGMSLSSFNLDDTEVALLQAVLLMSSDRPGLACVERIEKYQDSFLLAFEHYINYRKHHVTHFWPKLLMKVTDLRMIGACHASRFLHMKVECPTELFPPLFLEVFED
# In short: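 Beta-lactamase reporter activity under TR response element control is measured in HEK 293 cells after 18 hrs compound exposure. Signal is ratiometric CCF4 fluorescence, 460/530 nm.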
# [17] = qHTS assay for small molecule antagonists of retinoid X receptor alpha signaling (AID 588546; active = well fitted inhibition curve with a large enough effect in the signal ratio, with a control signal flat, not every such curve was filed as active; the % refers to the signal ratio;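 also: cells stimulated with 9-cis-retinoic acid as agonist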); conditions: HEK293T RXRa-UAS-bla, beta-lactamase ratio, antagonist mode; measured here: W530 green channel, cytotoxicity proxy
# In short: (§1)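 Beta-lactamase reporter inhibition, read as CCF4 fluorescence ratio (ex 405, em 460/530 nm) after 2 h at RT. HEK293T UAS-bla cells, 2500/well, were stimulated with 9-cis-RA at 500 or 100 nM final alongside test compound for 18 h at 37 C.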
# [18] = target: Retinoic acid receptor RXR-alpha (Homo sapiens) (UniProt P19793); assay: as above; conditions: HEK293T RXRa-UAS-bla, beta-lactamase ratio, antagonist mode
# In short: as §1
# [19] = target: Thyroid hormone receptor beta (Homo sapiens) (UniProt P10828); assay: qHTS assay for small molecule antagonists of thyroid hormone receptor beta signaling (AID 588547; active = well fitted inhibition curve with a large enough effect in the signal ratio, with a control signal flat, not every such curve was filed as active; the % refers to the signal ratio;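 also: cells stimulated with 0.4 nM T3 agonist during compound exposure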); conditions: TR-UAS-bla HEK293, beta-lactamase ratio, antagonist mode, 18 h
# In short: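 TR-UAS-bla GripTite HEK293 cells in 2% charcoal/dextran FBS medium were preincubated 4 h at 37 C, given compound (0.59 nM to 92 uM) plus 0.4 nM T3 (final) for 18 h, then CCF4 for 2 h at RT; Hill fit gave IC50.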
# [20] = target: Voltage-gated inwardly rectifying potassium channel KCNH2 (Homo sapiens) (UniProt Q12809); assay: qHTS Assay for Small Molecule Inhibitors of the Human hERG Channel Activity (AID 588834);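 also: top concentration of the series differs between compounds; lower thallium flux fluorescence means stronger hERG block; nearly all actives have a fitted effect of over 50% in size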
# Chain of Voltage-gated inwardly rectifying potassium channel KCNH2 (Homo sapiens) (Q12809 whole entry, looked up): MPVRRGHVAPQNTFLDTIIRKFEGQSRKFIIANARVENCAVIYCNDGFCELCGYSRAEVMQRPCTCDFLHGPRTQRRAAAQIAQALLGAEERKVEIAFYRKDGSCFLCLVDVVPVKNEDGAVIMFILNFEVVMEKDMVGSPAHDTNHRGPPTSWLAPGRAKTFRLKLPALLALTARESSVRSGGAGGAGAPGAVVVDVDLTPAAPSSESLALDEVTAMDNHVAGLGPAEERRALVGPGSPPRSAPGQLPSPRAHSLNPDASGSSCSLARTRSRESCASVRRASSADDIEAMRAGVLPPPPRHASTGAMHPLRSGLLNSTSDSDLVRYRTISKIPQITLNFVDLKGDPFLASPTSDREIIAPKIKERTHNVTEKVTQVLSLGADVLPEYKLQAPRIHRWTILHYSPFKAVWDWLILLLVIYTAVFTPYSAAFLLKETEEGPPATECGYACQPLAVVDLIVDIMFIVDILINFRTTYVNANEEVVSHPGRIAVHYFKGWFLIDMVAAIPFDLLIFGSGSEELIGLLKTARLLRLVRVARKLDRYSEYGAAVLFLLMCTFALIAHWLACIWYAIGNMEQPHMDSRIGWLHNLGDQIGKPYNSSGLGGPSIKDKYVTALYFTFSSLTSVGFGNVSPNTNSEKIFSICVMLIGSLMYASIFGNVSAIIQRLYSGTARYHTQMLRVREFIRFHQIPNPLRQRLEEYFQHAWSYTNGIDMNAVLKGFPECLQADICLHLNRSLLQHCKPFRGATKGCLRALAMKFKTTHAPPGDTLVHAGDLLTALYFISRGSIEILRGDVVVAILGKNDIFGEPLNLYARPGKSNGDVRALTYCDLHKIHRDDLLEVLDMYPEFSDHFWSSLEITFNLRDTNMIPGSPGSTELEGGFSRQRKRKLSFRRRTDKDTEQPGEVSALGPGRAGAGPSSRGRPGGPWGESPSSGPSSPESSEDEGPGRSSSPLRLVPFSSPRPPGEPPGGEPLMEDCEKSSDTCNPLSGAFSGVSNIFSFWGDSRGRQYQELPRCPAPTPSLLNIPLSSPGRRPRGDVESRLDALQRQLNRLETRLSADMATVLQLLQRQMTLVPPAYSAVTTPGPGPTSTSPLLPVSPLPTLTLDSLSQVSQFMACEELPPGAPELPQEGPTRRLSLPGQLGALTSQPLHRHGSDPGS
# In short: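 U2OS cells transduced with hERG via BacMam (MOI ~100), plated 2000/well, loaded with FluxOR thallium dye, compound ~10 min, then stimulation buffer; fluorescence decrease read kinetically; AC50 from Hill fits.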
Structure (SMILES),Potency [1],Potency [2],Potency [3],Potency [4],Potency [5],Potency [6],Potency [7],Potency [8],Potency [9],Potency [10],Potency [11],Potency [12],Potency [13],max response [14],outcome [15],Potency [16],max response [17],max response [18],activity change % (negative = inhibition) [19],Potency [20]
CCSC(=O)N1CCCCCC1,inactive,inactive,inactive,inactive,inactive,inactive,inactive,inactive,inactive,inactive,inactive,inactive,inactive,-15.2% and -3.96%,inactive,inactive,-11.6% and -2.5%,-8.27% (inactive) and -1.48% (inactive),-3.1% (inactive) and -10.9% (inactive),inactive
[O-][Cl+]O,inactive,inactive,inactive,inactive,inactive,inactive,inactive,inactive,inactive,inactive,inactive,inactive,inactive,-9.53%,inactive,inactive,0.141%,22.2% (inactive),,inactive
CCOP(=S)(OCC)Oc1nc(Cl)c(Cl)cc1Cl,inactive,inactive,inactive,inactive,inactive,inactive,inactive,inactive,inactive,inactive,inactive,inactive,inactive,-1.15%,inactive,inactive,-8.45% [middle of 4 runs],,4.5% (inactive) and 5.64% (inactive) and -7.44% (inactive),
O=P(OCCCl)(OCCCl)OCCCl,inactive,inactive,inactive,inactive,inactive,inactive,inactive,inactive,inactive,inactive,inactive,inactive,inactive,-20%,inactive,inactive,-9.97%,7.26% (inactive),2.42% (inactive),inactive
O=C(Cc1ccccc1)OCc1ccccc1,inactive,inactive,inactive,inactive,inactive,inactive,inactive,inactive,inactive,inactive,inactive,inactive,inactive,10.7%,inactive,inactive,8.24%,-5.19% (inactive),0.158% (inactive),inactive
CN(C)C(=O)Nc1ccc(Cl)cc1,inactive,inactive,inactive,inactive,inactive,inactive,inactive,,inactive,inactive,inactive,inactive,inactive,-9.88% and -12.4%,inactive,inactive,-7.13% and -6.88%,-0.754% (inactive) and 1.84% (inactive),-0.766% (inactive),inactive
Cc1cccc(N)c1C,inactive,inactive,inactive,,inactive,inactive,,inactive,inactive,inactive,,inactive,inactive,-3.13%,inactive,inactive,-9%,13.5% (inactive),2.82% (inactive),inactive
O=C(O)CBr,inactive,inactive,inactive,inactive,inactive,inactive,inactive,inactive,inactive,inactive,inactive,inactive,inactive,-13.9%,inactive,inactive,-7.96%,-0.759% (inactive),11.6% (inactive),inactive
C=CCCC#N,,inactive,inactive,inactive,inactive,inactive,inactive,inactive,inactive,inactive,inactive,inactive,inactive,-8.63%,inactive,inactive,-6.48%,17.4% (inactive),9.59% (inactive),inactive
Oc1cc(Cl)cc(Cl)c1,inactive,inactive,inactive,inactive,inactive,inactive,inactive,inactive,inactive,inactive,inactive,inactive,inactive,-13.2%,inactive,inactive,-2.61%,-5.58% (inactive),11.4% (inactive),inactive
C=CC#N,,inactive,inactive,inactive,inactive,inactive,inactive,inactive,inactive,inactive,inactive,inactive,inactive,6.79%,inactive,inactive,-3.06%,19% (inactive),-5.45% (inactive),inactive
Clc1cccc(Cl)c1Cl,inactive,inactive,inactive,inactive,inactive,inactive,inactive,inactive,inactive,inactive,inactive,inactive,inactive,4.23% and 3.5%,inactive,inactive,3.05% and -10.8%,1.17% (inactive) and -4.41% (inactive),-6.61% (inactive) and -16.3% (inactive),inactive
CN(C)N=O,inactive,inactive,inactive,inactive,inactive,inactive,inactive,inactive,inactive,inactive,inactive,inactive,inactive,-8.99%,inactive,inactive,1.95%,-0.776% (inactive),11.5% (inactive),inactive
CC12CC1(C)C(=O)N(c1cc(Cl)cc(Cl)c1)C2=O (configuration not stated),inactive,inactive,inactive,inactive,inactive,inactive,inactive,inactive,inactive,,,inactive,inactive,-5.02% and -2.83%,inactive,inactive,4.78%,-13.5% (inactive),4.26% (inactive) and 9.02% (inactive),inactive
c1ccc(P(c2ccccc2)c2ccccc2)cc1,25.1 µM (active),inactive,inactive,inactive,inactive,inactive,inactive,inactive,inactive,inactive,inactive,inactive,inactive,22.6%,inactive,inactive,-7.38%,14.4% (inactive),5.79% (inactive),
Oc1cccc(Cl)c1Cl,inactive,inactive,inactive,inactive,inactive,inactive,inactive,inactive,inactive,inactive,inactive,inactive,inactive,-10%,inactive,inactive,-4.72%,-5.77% (inactive),9.41% (inactive),
O=c1ccc(=O)[nH][nH]1,inactive,inactive,inactive,inactive,inactive,inactive,inactive,inactive,inactive,inactive,inactive,inactive,inactive,-8.67% and -14.6%,inactive,inactive,-4.32% and 8.97%,-4.77% (inactive) and 2.87% (inactive),-3.55% (inactive),inactive
